# Where “and” joins values, the source holds several entries; their conditions need not be identical. Equal values may be shown once. Results filed as inconclusive are left out. Some compounds were tested as several samples or in several runs, with calls that do not always agree. Calls of active or inactive are those of the source. Unless noted, calls follow the shape of the dose curve; as a rule, active = well fitted inhibition curve with a large enough effect; inconclusive = small, poorly fitted or top-dose-only effect; inactive = flat fitted curve, though single readings scatter. Where a SMILES comes first, the peptide text is derived from it. Bridges are numbered along the chain shown (N, C = ends). [ ]: non-standard residue; d: D form. The star is where a group is joined. ξ: configuration not given here. d(aThr) = C[C@@H](O)[C@@H](N)C(=O)O; ξThr(3R) = C[C@@H](O)C(N)C(=O)O; X3 = CC[C@@H](C)CCCCC(=O)*; dDab = NCC[C@@H](N)C(=O)O
# Tests used:
# [1] = Drug repurposing screens with cells derived from glioblastoma tumor samples (AID 1345199); details: GBM patient neurospheres viability, ATP luminescence, 48 h; also: nearly all actives have a fitted effect of over 40% in size; also: potency is read from the fitted curve at half-maximal effect; as to activity, negative = cell killing: % is scaled to controls: 0 for no effect and ±100 for the full control effect
# In short: (§1)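 Primary testing used CD133+ neurospheres from four GBM patients, seven concentrations, 48 h exposure and ATP-based viability; confirmation added three slower-growing patient lines.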
# astro = control astrocytes; experiment: as above; details: viability, ATP luminescence, 48 h; series mostly up to 45.9 µM
# In short: as §1
# [2] = target: Nuclear receptor subfamily 1 group I member 2 (Rattus norvegicus) (UniProt Q9R1A7); experiment: qHTS assay for small molecule activators of the rat pregnane X receptor (rPXR) signaling pathway (AID 651751; call rule not given here; also: 0% is about no effect); details: rPXR reporter cells, luciferase (One-Glo), 24 h
# [3] = qHTS assay for small molecule activators of the human pregnane X receptor (PXR) signaling pathway (AID 720659; call rule not given here; also: 0% is about no effect); details: DPX-2 HepG2 CYP3A4-luciferase, 24 h; series mostly up to 92.3 µM
# [4] = at 45.9 µM (top of the series), tumour line B
# [5] = at 45.9 µM (top of the series), tumour line D
# [6] = at 46.1 µM (top of the series), tumour line C
# Chain of Nuclear receptor subfamily 1 group I member 2 (Rattus norvegicus) (Q9R1A7 whole entry, looked up): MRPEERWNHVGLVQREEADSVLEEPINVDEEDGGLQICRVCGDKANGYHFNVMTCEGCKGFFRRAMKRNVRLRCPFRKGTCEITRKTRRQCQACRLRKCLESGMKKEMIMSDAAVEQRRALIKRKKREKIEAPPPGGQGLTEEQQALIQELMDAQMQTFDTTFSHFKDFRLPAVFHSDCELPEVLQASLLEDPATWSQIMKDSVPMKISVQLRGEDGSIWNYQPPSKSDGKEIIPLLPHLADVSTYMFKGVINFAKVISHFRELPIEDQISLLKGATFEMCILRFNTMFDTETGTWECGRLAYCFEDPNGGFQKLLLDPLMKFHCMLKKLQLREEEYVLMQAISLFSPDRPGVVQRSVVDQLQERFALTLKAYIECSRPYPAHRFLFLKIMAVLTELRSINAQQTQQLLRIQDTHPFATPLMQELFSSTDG
smiles,measurement,setting,value
CC12CCC(C[N+](C)(CCC[N+](C)(C)C)C1)C2(C)C (centres undefined),"activity, negative = cell killing",[1]; [4],-11.8% (inactive)
same,"activity, negative = cell killing",[1]; [5],-25.7% (inactive)
same,"activity, negative = cell killing",[1]; [6],21.9% (inactive)
same,Potency,astro,inactive
FC(F)(F)C(F)(F)C(F)(F)C(F)(F)C(F)(F)C(F)(F)F,"activity, negative = cell killing",[1]; [4],-7.96% (inactive)
same,"activity, negative = cell killing",[1]; [5],-23% (inactive)
same,"activity, negative = cell killing",[1]; [6],-26.4% (inactive)
same,Potency,astro,inactive
CO/N=C(\C(=O)N[C@@H]1C(=O)N2C(C(=O)[O-])=C(C[n+]3cccc4c3CCC4)CS[C@H]12)c1csc(N)n1,"activity, negative = cell killing",[1]; [4],-11.7% (inactive)
same,"activity, negative = cell killing",[1]; [5],-9.09% (inactive)
same,Potency,[1]; tumour line C,23.1 µM (active)
same,Potency,astro,inactive
CCCCCCCCCCCCCCCCCC(=O)OC[C@@H](O)[C@H]1OC[C@H](O)[C@H]1O,"activity, negative = cell killing",[1]; [4],3.83% (inactive)
same,"activity, negative = cell killing",[1]; [5],2.86% (inactive)
same,"activity, negative = cell killing",[1]; [6],-1.68% (inactive)
same,Potency,astro,inactive
same,max response,[2],2.96% (inactive)
CC1=CC(=O)NS(=O)(=O)O1,"activity, negative = cell killing",[1]; [4],-5.56% (inactive)
same,"activity, negative = cell killing",[1]; [5],0.134% (inactive)
same,"activity, negative = cell killing",[1]; [6],-19.5% (inactive)
same,Potency,astro,inactive
same,max response,[2],4.96% (inactive) and 0.0631% (inactive)
same,outcome,[3],inactive
CC(O)CN(C)C (centres undefined),"activity, negative = cell killing",[1]; [4],-7.97% (inactive)
same,"activity, negative = cell killing",[1]; [5],-11.2% (inactive)
same,"activity, negative = cell killing",[1]; [6],-3.25% (inactive)
same,Potency,astro,inactive
CNC(C)CCC=C(C)C (centres undefined),"activity, negative = cell killing",[1]; [4],-23.7% (inactive)
same,Potency,[1]; tumour line A,11.2 µM (active)
same,Potency,astro,inactive
CS(=O)(=O)c1ccc([C@@H](O)[C@@H](COC(=O)CN)NC(=O)C(Cl)Cl)cc1,"activity, negative = cell killing",[1]; [4],-20.1% (inactive)
same,"activity, negative = cell killing",[1]; [6],-21.6% (inactive)
same,Potency,astro,inactive
CC[C@@H](C(=O)[C@@H](C)[C@@H](O)[C@H](C)[C@@H]1O[C@@H]([C@@H](CC)C(=O)O)CC[C@@H]1C)[C@H]1O[C@]2(C=C[C@@H](O)[C@]3(CC[C@@](C)([C@H]4CC[C@](O)(CC)[C@H](C)O4)O3)O2)[C@H](C)C[C@@H]1C,Potency,astro,7.94 µM (active)
CC[C@@H](C)CCCCC(=O)N[C@H](CCN)C(=O)N[C@@H](C(=O)N[C@H](CCN)C(=O)N[C@@H]1CCNC(=O)C([C@@H](C)O)NC(=O)[C@@H](CCN)NC(=O)[C@@H](CCN)NC(=O)[C@@H](CC(C)C)NC(=O)[C@@H](Cc2ccccc2)NC(=O)[C@@H](CCN)NC1=O)[C@@H](C)O (stereo partly drawn) (X3-[dDab][d(aThr)][dDab][dDab][dDab][dF][dL][dDab][dDab][ξThr(3R)]; lactam 4-C),"activity, negative = cell killing",[1]; [5],-10.3% (inactive)
same,"activity, negative = cell killing",[1]; [6],4.35% (inactive)
same,Potency,astro,inactive
CC[C@@]1([C@@H]2O[C@@H]([C@H]3O[C@@](O)(CO)[C@H](C)C[C@@H]3C)C[C@@H]2C)CC[C@H]([C@]2(C)CC[C@]3(C[C@H](O)[C@@H](C)[C@@H]([C@@H](C)[C@@H](OC)[C@H](C)C(=O)O)O3)O2)O1 (stereo in doubt),Potency,astro,14.1 µM (active)
C=C1CC[C@H](O)CC1=C/C=C1\CCC[C@]2(C)[C@@H]([C@H](C)CCCC(C)(C)O)CC[C@@H]12,Potency,astro,20 µM (active)
Cc1cc(-c2ccc(N=Nc3c(S(=O)(=O)O)cc4cc(S(=O)(=O)O)cc(N)c4c3O)c(C)c2)ccc1N=Nc1c(S(=O)(=O)O)cc2cc(S(=O)(=O)O)cc(N)c2c1O,Potency,astro,8.91 µM (active)
CC1=CC(=C(c2ccc(N)cc2)c2ccc(N)cc2)C=CC1=N,Potency,astro,3.16 µM (active)
Cc1ccccn1,"activity, negative = cell killing",[1]; [4],-10.1% (inactive)
same,"activity, negative = cell killing",[1]; [6],-22.4% (inactive)
same,Potency,astro,inactive
CCN(CC)C(=O)c1cccnc1,"activity, negative = cell killing",[1]; [4],-8.29% (inactive)
same,"activity, negative = cell killing",[1]; [6],-25.5% (inactive)
same,Potency,astro,inactive
N=C(N)n1cccn1,"activity, negative = cell killing",[1]; [4],-2.75% (inactive)
same,Potency,astro,inactive
COc1ccccc1N1CCN(CCCC(=O)c2ccc(F)cc2)CC1,"activity, negative = cell killing",[1]; [4],-16% (inactive)
same,Potency,[1]; tumour line A,10 µM (active)
same,Potency,astro,inactive
Cn1c(=O)c2c(ncn2CCOC(=O)C(C)(C)Oc2ccc(Cl)cc2)n(C)c1=O,"activity, negative = cell killing",[1]; [4],-17% (inactive)
same,"activity, negative = cell killing",[1]; [6],-18.4% (inactive)
same,Potency,astro,inactive
C=Cc1ccc(S(=O)(=O)O)cc1,"activity, negative = cell killing",[1]; [4],-6.14% (inactive)
same,"activity, negative = cell killing",[1]; [5],-2.96% (inactive)
same,Potency,astro,inactive
CN=C1C=CC(=C(c2ccc(N(C)C)cc2)c2ccc(N(C)C)cc2)C=C1,Potency,astro,11.2 µM (active)
C=C[C@]1(C)C[C@@H](OC(=O)CSCCN(CC)CC)[C@]2(C)[C@H](C)CC[C@]3(CCC(=O)[C@H]32)[C@@H](C)[C@@H]1O,"activity, negative = cell killing",[1]; [4],-23.5% (inactive)
same,Potency,[1]; tumour line A,7.94 µM (active)
same,Potency,astro,inactive
CCCCCCCCCCCCCCCCOCCOCCOCCOCCOCCOCCOCCOCCOCCOCCOCCOCCOCCOCCOCCOCCOCCOCCOCCOCCO,Potency,astro,3.16 µM (active)
CC(C)OC(=O)Nc1ccc2nc(-c3cscn3)[nH]c2c1,Potency,astro,2.82 µM (active)
Cc1cc(-c2ccc(N=Nc3ccc4c(S(=O)(=O)O)cc(S(=O)(=O)O)c(N)c4c3O)c(C)c2)ccc1N=Nc1ccc2c(S(=O)(=O)O)cc(S(=O)(=O)O)c(N)c2c1O,Potency,astro,17.8 µM (active)
C[N@+]12CCCC[C@@H]1CCC(=C(c1cccs1)c1cccs1)C2,Potency,astro,inactive
C=C1C(CCl)(CCl)C2(Cl)C(Cl)C(Cl)C1(Cl)C2(Cl)Cl (centres undefined),Potency,astro,inactive
CCCCCCCCCC(=O)NO,"activity, negative = cell killing",[1]; [4],-14.3% (inactive)
same,"activity, negative = cell killing",[1]; [6],-21.2% (inactive) and 7.01% (inactive)
same,Potency,astro,inactive
CN(C)C(=O)CCSC(SCCC(=O)O)c1cccc(/C=C/c2ccc3ccc(Cl)cc3n2)c1 (centres undefined),Potency,astro,17.8 µM (active)
CCCCCCCCCc1ccc(OCCOCCO)cc1,Potency,astro,12.6 µM (active)
CNC(=O)C[C@@H](N)C(=O)N[C@@H](C(=O)N[C@@H]1C(=O)N2[C@@H]1SC(C)(C)[C@@H]2C(=O)O)c1ccc(O)cc1,"activity, negative = cell killing",[1]; [4],-11.1% (inactive)
same,"activity, negative = cell killing",[1]; [6],-11.3% (inactive)
same,Potency,astro,inactive
O=C(O[C@H]1CN2CCC1CC2)N1CCc2ccccc2[C@@H]1c1ccccc1,Potency,astro,inactive
CCC(=O)c1ccc2c(c1)N(CCCN1CCN(CCO)CC1)c1ccccc1S2,Potency,astro,17.8 µM (active)
COc1ccc2c(c1)OC(C)(C)C(c1ccccc1)C2c1ccc(OCCN2CCCC2)cc1 (centres undefined),Potency,astro,35.5 µM (active)
Cc1cccc(C)c1NC(=O)C1CCCCN1C (centres undefined),"activity, negative = cell killing",[1]; [4],-7.34% (inactive)
same,"activity, negative = cell killing",[1]; [6],2.03% (inactive)
same,Potency,astro,inactive
OCCN1CCN(CC/C=C2/c3ccccc3Sc3ccc(Cl)cc32)CC1,"activity, negative = cell killing","[1]; at 21.2 µM (top of the series), tumour line B",-19.4% (inactive)
same,"activity, negative = cell killing","[1]; at 21.2 µM (top of the series), tumour line D",-24.9% (inactive)
same,Potency,astro,inactive
O=C(O)Cc1nn(Cc2ccc(Br)cc2F)c(=O)c2ccccc12,"activity, negative = cell killing",[1]; [4],-21.4% (inactive)
same,"activity, negative = cell killing",[1]; [5],-12.1% (inactive)
same,Potency,astro,inactive
CCN(CC)CCC(=O)N1c2ccccc2Sc2ccc(C(F)(F)F)cc21,Potency,astro,inactive
CCN(CC)CCCC(C)Nc1cc(/C=C/c2ccccc2Cl)nc2cc(Cl)ccc12 (centres undefined),Potency,astro,inactive
COC(=O)CC[C@H](N)C(=O)O,"activity, negative = cell killing",[1]; [4],-13.7% (inactive)
same,"activity, negative = cell killing",[1]; [5],-12.9% (inactive)
same,Potency,astro,inactive
O=c1n(CC2CO2)c(=O)n(CC2CO2)c(=O)n1CC1CO1 (centres undefined),max response,[2],-7.41% (inactive) and -4.4% (inactive)
same,outcome,[3],inactive
CCN(CC)CCOc1ccc2nc(N(C)C)sc2c1,Potency,astro,inactive
C=C1CC[C@H](O)CC1=C/C=C1\CCC[C@]2(C)[C@@H]([C@H](C)CC[C@@H](O)C(C)(C)O)CC[C@@H]12,"activity, negative = cell killing",[1]; [4],-20.7% (inactive)
same,Potency,[1]; tumour line A,8.91 µM (active)
same,Potency,astro,inactive
CN(C)CCC=C1c2ccccc2C(C)(C)c2ccccc21,Potency,astro,17.8 µM (active)
O=C(CCCN1CCN2CCCC2C1)c1ccc(F)cc1 (centres undefined),Potency,astro,inactive
CC(=C\c1ccccc1)/C=C1/SC(=S)N(CC(=O)O)C1=O,"activity, negative = cell killing",[1]; [5],-25% (inactive)
same,"activity, negative = cell killing",[1]; [6],-14.3% (inactive)
same,Potency,astro,inactive
CCOc1cc(-c2nccc3cc(OC)c(OC)cc23)cc(OCC)c1OCC,Potency,astro,inactive

# Source: PubChem BioAssay (NCATS)
